Screening data from PubChem BioAssay.
ARNT TACC3 PPI – disruptors of ARNT/TACC3 protein interaction, primary screen, biochemical, AlphaScreen, single concentration; AID 623870, 2012; Transforming acidic coiled-coil-containing protein 3 (Homo sapiens), Q9Y6A5; inhibition, % at 9.99 µM; AlphaScreen His-ARNT PAS-B/GST-TACC3 binding, luminescence; TACC3 fragment carries E629A point mutation; 390,000 tested, 0.66% active;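 active = mean inhibition of replicates at least 50% and at least half of replicates each reaching 50%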;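 also: 0% = complete ARNT plus TACC3 wells and 100% = ARNT alone without TACC3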
iPSC survival up – enhancers of single-cell hiPSC survival, primary screen, ATPlite luminescence | 360,000 tested, 0.044% active | survival enhancement, % at 20 µM | 100% = ROCK inhibitor wells, 0% = DMSO | AID 602274, 2012; in the data active = survival enhancement above about 18%;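 also: cells exposed to compounds for 16 hours before the ATP read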
INS-1E GSIS act – GLuc luminescence reporter in INS-1E cells, primary screen for activators of glucose-dependent secretion of insulin | INS-1E GLuc reporter insulin secretion, 2-3 h | 370,000 tested, 0.61% active | activation, % at 16.6 µM | AID 743287, 2014;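 active = lowest replicate activation of at least 40%, so every replicate reaches that level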;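 also: 0% = median of neutral control wells and 100% = median of IBMX positive control wells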
ABCB6 inh MLPCN – ABCB6 transporter inhibitors, primary screen, K562-ABCB6 cells, flow cytometry, MLPCN library | 360,000 tested, 0.19% active | ATP-binding cassette sub-family B member 6 (Homo sapiens), Q9NP58 | fluorescence ratio to DMSO, % at 10 µM | K562-ABCB6 porphyrin accumulation, 1 h; stronger effect = lower value | AID 602162, 2011;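 active = fluorescence ratio to DMSO below 75%, the collection mean minus 3 SD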;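 also: signal is porphyrin accumulated inside mitochondria; 100% equals median channel fluorescence of DMSO control wells; lower ratio means ABCB6 inhibition with less porphyrin fluorescence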
Target sequence (Q9NP58 whole entry, looked up): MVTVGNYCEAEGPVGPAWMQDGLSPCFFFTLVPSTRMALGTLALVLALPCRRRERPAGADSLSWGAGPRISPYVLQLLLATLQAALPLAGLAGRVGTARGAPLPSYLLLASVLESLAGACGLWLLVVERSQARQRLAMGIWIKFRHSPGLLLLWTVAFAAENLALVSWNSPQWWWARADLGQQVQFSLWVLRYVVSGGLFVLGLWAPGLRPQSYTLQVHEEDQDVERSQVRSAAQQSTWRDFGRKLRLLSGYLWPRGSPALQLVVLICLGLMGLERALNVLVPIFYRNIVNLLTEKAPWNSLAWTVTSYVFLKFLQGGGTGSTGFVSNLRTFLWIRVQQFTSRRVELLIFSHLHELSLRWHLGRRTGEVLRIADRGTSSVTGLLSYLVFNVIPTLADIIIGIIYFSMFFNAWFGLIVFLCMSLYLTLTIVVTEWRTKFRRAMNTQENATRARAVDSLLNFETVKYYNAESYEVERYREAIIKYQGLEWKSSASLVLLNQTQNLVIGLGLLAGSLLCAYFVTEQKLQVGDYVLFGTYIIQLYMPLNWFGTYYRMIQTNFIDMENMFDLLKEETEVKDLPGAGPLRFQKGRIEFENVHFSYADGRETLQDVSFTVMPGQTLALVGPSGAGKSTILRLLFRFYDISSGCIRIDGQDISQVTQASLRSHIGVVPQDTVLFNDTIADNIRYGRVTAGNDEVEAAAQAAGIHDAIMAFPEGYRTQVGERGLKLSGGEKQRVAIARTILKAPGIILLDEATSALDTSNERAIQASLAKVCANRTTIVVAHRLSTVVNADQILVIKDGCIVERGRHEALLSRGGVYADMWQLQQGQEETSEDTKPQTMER
NRP1-CendR mod – modulators of CendR peptide binding to NRP-1, primary screen, biochemical, fluorescence polarization, uHTS; FAM-RPARPAR peptide binding to NRP-1; inhibition, % at 25 µM; 360,000 tested, 0.85% active;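 active = inhibition or corrected inhibition above about 18%, plus a signal ratio from 0.5 to 1.5, limit read from the data, passing the limit was not always enough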
* = called active by the depositor; / = not tested or not shown. An excerpt weighted towards active compounds, which were near 1.8% of everything screened.

SMILES | ARNT TACC3 PPI | iPSC survival up | INS-1E GSIS act | ABCB6 inh MLPCN | NRP1-CendR mod
COC(=O)CCCC1=CC2=C(c3ccccc3)C(=O)C(C)(OC(=O)C3CCCC3)C(=O)C2=CN1C1CCCC1 (centres undefined) | 5 | 0 | -5 | 100 | 30*
COc1ccccc1-c1nc(SCC(=O)Nc2ccccc2F)n[nH]1 | -2 | 0 | 1 | 109 | 5
C[C@H](CO)N1C[C@H](C)[C@H](CN(C)C(=O)Nc2cccc3ccccc23)Oc2ncc(C#Cc3ccc(C(F)(F)F)cc3)cc2C1=O | -6 | / | 12 | / | /
CNC(=O)NC(=O)CSc1cccc(C(F)(F)F)c1 | 0 | 0 | 0 | 89 | 38*
O=C(C[C@H]1CC[C@H](NS(=O)(=O)c2ccccc2)[C@@H](CO)O1)N1CCN(c2ccccc2)CC1 | / | / | 16 | / | /
Cc1noc(C)c1NC(=O)N(C)C[C@H]1Oc2ccc(NC(=O)Nc3ccccc3)cc2CC(=O)N([C@@H](C)CO)C[C@H]1C | 3 | / | 21 | / | /
O=C1CN(S(=O)(=O)c2cc(Br)ccc2Br)CCN1 | -5 | 0 | 7 | 99 | -4
Cc1cc(C)c(C#N)c(SCC(=O)c2ccccc2)n1 | 0 | -1 | 3 | 110 | 5
Cc1cc(NC(=O)COC(=O)c2oc3c(ccc4ccccc43)c2C)no1 | -6 | -2 | 43* | 97 | 2
CC(C)[C@@H]1C(=O)N[C@@H](c2ccc3c(c2)OCO3)C/C=C/C[C@H](C)Oc2ccccc2C(=O)N1C | / | / | -12 | / | /
Cc1ccc(-c2nc(Cl)nc3ccccc23)cc1 | -1 | 1 | 27 | 107 | 3
CCc1ccc2c(c1)Sc1ccccc1CC2N1CCN(C)CC1 (centres undefined) | 11 | 0 | 19 | 97 | 12
O=C(NNC(=O)C1CCN(c2ncccn2)CC1)c1ccc(F)cc1 | 8 | 0 | 10 | 100 | 42*
C[C@H]1CN([C@@H](C)CO)C(=O)Cc2cc(NC(=O)CCCCCC(=O)Nc3ccccc3N)ccc2O[C@H]1CN(C)Cc1ccncc1 | 21 | / | -8 | / | /
Cc1cccc(NC(=O)CSc2ccc(-c3ccc4c(c3)OCO4)nn2)c1C | 0 | 0 | 94* | 96 | -2
COC(=O)c1sc(NC(=O)/C=C/c2ccc(C)cc2)nc1C | 6 | 1 | 67* | 87 | 9
O=C(O)/C=C/C(=O)Nc1ccc(O)cc1 | 54* | 0 | 24 | 97 | 4
Cc1[nH]oc(=O)c1N=Nc1ccc2[nH]c(=O)[nH]c2c1 | -5 | 0 | 1 | 71* | 0
Cc1ccc(S(=O)(=O)N[C@@H]2CC[C@@H](CCNS(=O)(=O)Cc3ccccc3)O[C@@H]2CO)cc1 | -13 | / | -6 | / | /
COc1cc(CNCCO)cc(Cl)c1OCc1ccc(Cl)cc1Cl | / | -3 | 42* | 103 | 2
CCOc1ccc(CCNS(=O)(=O)c2c(C)nc3scc(C)n3c2=O)cc1OCC | 10 | 0 | 52* | 99 | 8
O=C(NN1C(=O)C2C3C=CC(O3)C2C1=O)c1cccc(Br)c1 (centres undefined) | -26 | 1 | 78* | 88 | -1
O=C(Nc1ccccc1)Nc1ccc2c(c1)[C@@H]1C[C@H](CC(=O)N3CCOCC3)O[C@@H](CO)[C@@H]1O2 | 0 | / | 10 | / | /
CCO[C@H]1OC(C(=O)NC2CC2)=C[C@@H](C2CC2)[C@@H]1CCCO | 2 | 0 | -1 | 91 | 11
O=C(c1cc2ccccc2o1)N1CCN(S(=O)(=O)c2c(F)cccc2F)CC1 | 4 | 0 | -2 | 97 | 33*
SMILES | ARNT TACC3 PPI | iPSC survival up | INS-1E GSIS act | ABCB6 inh MLPCN | NRP1-CendR mod
OCCN1CCSC1=S | 7 | 4 | 45* | 102 | 10
CO[C@H]1CN(C)C(=O)c2cc(NC(=O)C3CCCCC3)ccc2OC[C@@H](C)N(Cc2nccs2)C[C@H]1C | -3 | / | -11 | / | /
CC(C)NC(=O)Nc1cccc2c1O[C@@H](CN(C)S(=O)(=O)c1cccs1)[C@@H](C)CN([C@H](C)CO)C2=O | / | / | 22 | / | /
O=[N+]([O-])c1ccc(Cc2ccncc2)cc1 | -10 | 0 | 8 | 94 | 26*
O=C(CN(Cc1ccccc1Cl)S(=O)(=O)c1ccc(Cl)cc1)N/N=C/c1ccc(C(=O)O)cc1 | 51* | 0 | -2 | 93 | -6
CCOC(=O)Cn1c(=NC(=O)c2nc3ccccc3s2)sc2cc(S(N)(=O)=O)ccc21 | -9 | -1 | 68* | 91 | 2
CN1CCN(CC(=O)c2ccccc2F)CC1 | -3 | 0 | 4 | 108 | 17*
Cc1ccc(C=Nc2cccnc2N)cc1 | 6 | -1 | / | 103 | -8
COc1ccc(C[C@@H]2CCn3cc(nn3)COC[C@@H](C(C)C)NC2=O)cc1 | / | / | 16 | / | /
Cc1ccc(S(=O)(=O)N2CCOCC2)cc1NC(=O)CNCc1ccccc1Cl | -1 | 0 | 0 | 90 | 4
Cn1ccc2c(-c3ccc(F)cc3)cc3c(c21)C1CCC3C1 (centres undefined) | / | -1 | 8 | 100 | 8
C[C@@H]1CN([C@H](C)CO)C(=O)Cc2cc(NS(=O)(=O)c3ccc(Cl)cc3)ccc2O[C@@H]1CN(C)S(C)(=O)=O | -10 | / | 1 | / | /
COc1ccc(NC(=O)c2cccc(-c3ccc(O)cc3)c2)cn1 | 3 | 1 | -2 | 109 | 41*
Cc1ccc(NC2c3ncccc3C(=O)N2C2CCCCC2)cc1 (centres undefined) | 10 | -1 | 56* | 94 | 6
COc1ccc(N/C(N)=N/c2nc(C)cc(C)n2)c(OC)c1 | 2 | 0 | -4 | 98 | 30*
C[C@H](CO)N1C[C@H](C)[C@@H](CN(C)Cc2cccc(C(=O)O)c2)Oc2ncc(C#CCN(C)C)cc2C1=O | -8 | / | 18 | / | /
O=C(NC[C@H]1[C@H](c2ccccc2)[C@@H](CO)N1Cc1ccccn1)C1CC1 | 12 | / | 9 | / | /
COCc1cn(CC[C@H]2CC[C@H](NC(=O)c3ccncc3)[C@@H](CO)O2)nn1 | -15 | / | 1 | / | /
CCc1cccc(CC)c1NC(=O)CN(CC(=O)O)CC(=O)O | 18 | 4 | / | 98 | 4
Cc1ccc(C(=O)N(Cc2sccc2C)C2CCS(=O)(=O)C2)cc1 (centres undefined) | 1 | -1 | 16 | 99 | 11
CC(Nc1ccc(S(=O)(=O)N2CCN(C)CC2)cc1[N+](=O)[O-])c1ccccc1 (centres undefined) | 13 | 0 | 17 | 95 | -15
CCCCCCCCCCCCCCCC[n+]1cccc2ccccc21 | 19 | -3 | 159* | 96 | 42*
